The list is not random: actives were taken first. Their share in the collection is about 2.3%.
CHO-K1 Ca antag: M1 antagonist counterscreen hit in parental CHO-K1 cells. ATP-induced calcium, Fluo-8 fluorescence. inhibition, % at 3 µM. hit rate 0.6% among 360,000. AID 602250;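 active = inhibition above a per-plate cutoff, the plate's mean sample inhibition plus 3 SD, cut at about 24% in these data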;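 note: 0% = DMSO plus EC80 ATP and 100% = DMSO alone without ATP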
CHRM1 agonist: human M1 muscarinic receptor agonism; CHO-K1 hM1, Fluo-8 calcium fluorescence, agonist mode; 0% DMSO, 100% acetylcholine EC100; hit rate 0.33% among 360,000; P11229; activation, % at 3 µM;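 active = activation above the run's mean compound activation plus 3 SD, cut at about 16% in these data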;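 note: peak over basal fluorescence ratio within a 140 s kinetic read after compound addition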
Target sequence (P11229 whole entry, looked up): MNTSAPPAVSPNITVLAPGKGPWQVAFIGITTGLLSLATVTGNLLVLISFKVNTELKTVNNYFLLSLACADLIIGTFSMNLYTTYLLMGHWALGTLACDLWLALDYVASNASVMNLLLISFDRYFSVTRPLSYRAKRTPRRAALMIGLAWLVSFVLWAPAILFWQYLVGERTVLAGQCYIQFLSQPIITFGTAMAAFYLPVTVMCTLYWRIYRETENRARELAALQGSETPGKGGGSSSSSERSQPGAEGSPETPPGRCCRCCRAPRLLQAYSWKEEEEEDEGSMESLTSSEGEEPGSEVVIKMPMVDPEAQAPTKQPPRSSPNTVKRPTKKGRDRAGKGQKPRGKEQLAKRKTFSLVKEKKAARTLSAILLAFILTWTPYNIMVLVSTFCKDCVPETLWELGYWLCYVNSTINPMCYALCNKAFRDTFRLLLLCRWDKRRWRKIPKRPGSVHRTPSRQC
CHRM1 PAM: human CHRM1 positive allosteric modulation. P11229. CHO-K1 hM1, Fluo-8 calcium fluorescence, ACh EC20; 0% = ACh EC20, 100% = maximal ACh. activation, % at 3 µM. hit rate 0.088% among 360,000. AID 588819; in the data active = activation above about 19%, passing the limit was not always enough
M1 ag parental: nonselective activator or artifact in parental CHO-K1 cells; Fluo-8 calcium fluorescence; scaled to maximal ATP response, vehicle zero; hit rate 0.48% among 360,000; AID 602248; activation, % at 3 µM; in the data active = activation above about 15%;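 note: untransfected CHO-K1 host cells lacking M1 receptor as counterscreen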
M1 PAM parental: nonselective activator or artifact in parental CHO-K1 calcium assay; ATP EC20, Fluo-8 calcium fluorescence; 0% at ATP EC20, 100% at ATP max; activation, % at 3 µM; hit rate 0.02% among 360,000; AID 602247;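 active = activation above the run cutoff, the mean activation of all test compounds plus 3 SD, cut at about 40% in these data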;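 note: peak over basal fluorescence ratio in a 140 s read after ATP addition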
M1 antag: blocks human M1 muscarinic receptor. CHO-K1 hM1, Fluo-8 calcium fluorescence, ACh EC80 antagonist. inhibition, % at 3 µM. hit rate 1.3% among 360,000. P11229. AID 588852;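 active = percent inhibition above its own plate's cutoff, namely the mean of that plate's compound wells plus 3 SD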;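 note: peak over basal fluorescence ratio during 140 s after agonist addition; 0% = ACh EC80 plus DMSO and 100% = DMSO alone without agonist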
* marks the source's active call; other numbers are inactive results.

What do the screens show for `CCCCn1c(-c2ccc(Cl)cc2)nc2c(=O)n(C)c(=O)[nH]c21`?
CHO-K1 Ca antag: -8.1; CHRM1 agonist: -3.4; CHRM1 PAM: 5.7; M1 ag parental: 0.9; M1 PAM parental: 14.4; M1 antag: -5.4

What do the screens show for `CCn1c(SCC(=O)NNC(=S)Nc2ccc(C)cc2)nnc1-c1ccc(Cl)cc1`?
CHO-K1 Ca antag: -4.7; CHRM1 agonist: -6.0; CHRM1 PAM: 11.3; M1 ag parental: 16.2*; M1 PAM parental: 27.5; M1 antag: -11.8

How did CCC(=O)N(Cc1cc(=O)[nH]c2ccccc12)c1ccccc1C do in these assays?
CHO-K1 Ca antag: 55.3*; CHRM1 agonist: -2.3; CHRM1 PAM: 10.0; M1 ag parental: -0.7; M1 PAM parental: -31.2; M1 antag: -6.3

How did O=C(O)CCCC(=O)Nc1ccn(-c2ccccc2)n1 do in these assays?
CHO-K1 Ca antag: -1.0; CHRM1 agonist: -2.0; CHRM1 PAM: 5.2; M1 ag parental: 0.2; M1 PAM parental: 13.5; M1 antag: -23.3

How did Cn1c(=O)c2[nH]c(CCCCc3nc4ccccc4[nH]3)nc2n(C)c1=O do in these assays?
CHO-K1 Ca antag: -6.7; CHRM1 agonist: -6.5; CHRM1 PAM: 5.6; M1 ag parental: 0.1; M1 PAM parental: -6.6; M1 antag: -13.0

Results for O=C(NCc1ccccc1)C(c1ccccc1)N(Cc1cccs1)C(=O)c1cnccn1 (stereo not drawn) ?
CHO-K1 Ca antag: 14.6; CHRM1 agonist: 1.0; CHRM1 PAM: -6.6; M1 ag parental: 5.6; M1 PAM parental: 10.5; M1 antag: 42.5*

What do the screens show for `Cc1ccc(Cl)cc1N1CCN(C(=O)C2CCN(S(=O)(=O)c3c(C)nn(C)c3C)CC2)CC1`?
CHO-K1 Ca antag: 16.0; CHRM1 agonist: 9.5; CHRM1 PAM: -20.2; M1 ag parental: 12.4; M1 PAM parental: -1.5; M1 antag: 21.7*

What do the screens show for `C/C(=N\NC(N)=S)c1ccc(-n2ccnc2)cc1`?
CHO-K1 Ca antag: -9.5; CHRM1 agonist: -1.7; CHRM1 PAM: 28.8*; M1 ag parental: 1.2; M1 PAM parental: 7.1; M1 antag: -0.4

What do the screens show for `Nc1cc(N)nc(SCCOc2ccccc2)n1`?
CHO-K1 Ca antag: 5.5; CHRM1 agonist: 3.2; CHRM1 PAM: 15.6; M1 ag parental: 0.7; M1 PAM parental: 2.6; M1 antag: -26.5

Results for CCOC(=O)C1(C)CCCCCN1C(=O)c1ccc(OC)cc1 (stereo not drawn) ?
CHO-K1 Ca antag: 24.7*; CHRM1 agonist: -2.7; CHRM1 PAM: -4.0; M1 ag parental: 0.1; M1 PAM parental: -14.2; M1 antag: 10.1

How did CC1(C(=O)NC2CCCC2)CCC(=O)N1C1CCN(Cc2ccccc2)CC1 (stereo not drawn) do in these assays?
CHO-K1 Ca antag: 14.1; CHRM1 agonist: -4.9; CHRM1 PAM: 14.5; M1 ag parental: 5.9; M1 PAM parental: 10.5; M1 antag: -18.7

How did CC(C)(C)c1cc(C2=CSC3=NCCN23)cc(C(C)(C)C)c1O do in these assays?
CHO-K1 Ca antag: -4.8; CHRM1 agonist: -10.0; CHRM1 PAM: -25.9; M1 ag parental: 2.5; M1 PAM parental: 9.2; M1 antag: 36.3*

What do the screens show for `O=c1[nH]c2cc3c(cc2cc1CN(CCc1ccccc1)C(=S)NCCCN1CCOCC1)OCCO3`?
CHO-K1 Ca antag: 60.5*; CHRM1 agonist: -5.8; CHRM1 PAM: 1.4; M1 ag parental: -1.8; M1 PAM parental: -12.0; M1 antag: -10.8

Results for CN(CC1CCCN(CCc2ccc(Cl)cc2)C1)C(=O)C(=O)c1ccco1 (stereo not drawn) ?
CHO-K1 Ca antag: 0.5; CHRM1 agonist: -5.3; CHRM1 PAM: -19.5; M1 ag parental: -0.5; M1 PAM parental: -4.0; M1 antag: 43.6*

Results for O=C(c1cc(Cl)cc(Cl)c1)N1CCC2CC1c1cc(N3CCCCC3)ccc12 (stereo not drawn) ?
CHO-K1 Ca antag: 2.1; CHRM1 agonist: -10.9; CHRM1 PAM: -33.5; M1 ag parental: 0.0; M1 PAM parental: 8.5; M1 antag: 69.7*

How did CCCN1C2CCCC1CC(NC(=O)c1ccccc1)C2 (stereo not drawn) do in these assays?
CHO-K1 Ca antag: -1.2; CHRM1 agonist: -5.9; CHRM1 PAM: -16.1; M1 ag parental: 0.0; M1 PAM parental: -3.2; M1 antag: 41.9*

How did COc1ccc(CCC(=O)NCCS(=O)(=O)N2CCN(c3ccccc3)CC2)cc1 do in these assays?
CHO-K1 Ca antag: -3.8; CHRM1 agonist: 4.5; CHRM1 PAM: 15.8; M1 ag parental: 9.4; M1 PAM parental: 1.5; M1 antag: -2.9

How did O=[N+]([O-])c1ccc(CN2CCCCCC2)cc1 do in these assays?
CHO-K1 Ca antag: -5.3; CHRM1 agonist: -3.4; CHRM1 PAM: -0.8; M1 ag parental: 0.1; M1 PAM parental: 15.3; M1 antag: 0.9

How did COC(=O)c1sccc1S(=O)(=O)Nc1ccc(C(O)(C(F)(F)F)C(F)(F)F)cc1 do in these assays?
CHO-K1 Ca antag: 8.4; CHRM1 agonist: 66.4*; CHRM1 PAM: -32.5; M1 ag parental: 60.6*; M1 PAM parental: 3.3; M1 antag: 38.7*

How did Cc1cccc(C)c1NC(=O)COC(=O)c1c2c(nc3ccccc13)/C(=C\c1ccc3c(c1)OCO3)CCC2 do in these assays?
CHO-K1 Ca antag: 27.6*; CHRM1 agonist: 41.7*; CHRM1 PAM: -16.2; M1 ag parental: 41.0*; M1 PAM parental: -3.0; M1 antag: 32.4

Results for CC(OC(=O)C1CC(=O)N(Cc2ccco2)C1)C(=O)Nc1cccc(C#N)c1 (stereo not drawn) ?
CHO-K1 Ca antag: -1.4; CHRM1 agonist: -7.2; CHRM1 PAM: 2.6; M1 ag parental: 0.8; M1 PAM parental: -8.3; M1 antag: -2.1

What do the screens show for `Cc1ccc2nc(N(CCCN(C)C)C(=O)c3ccco3)sc2c1`?
CHO-K1 Ca antag: -6.2; CHRM1 agonist: 3.9; CHRM1 PAM: 4.3; M1 ag parental: 1.0; M1 PAM parental: 26.4; M1 antag: -5.2

What do the screens show for `CC(C)CNc1ncnc2c1ncn2[C@H]1CN(Cc2ccc(-c3ccccc3)cc2)C[C@@H](CO)O1`?
CHO-K1 Ca antag: 10.4; CHRM1 agonist: 3.4; CHRM1 PAM: -8.6; M1 ag parental: 11.4; M1 PAM parental: -8.9; M1 antag: 28.4*

How did CN(C)/C=C/C1=CC(=O)CC(C)(C)C1 do in these assays?
CHO-K1 Ca antag: 23.9*; CHRM1 agonist: -2.7; CHRM1 PAM: 4.6; M1 ag parental: -0.9; M1 PAM parental: -18.3; M1 antag: 5.9

Results for CC(NC(=O)c1ccc(-c2cc(C(F)(F)F)ccc2Cl)o1)c1ccccc1 (stereo not drawn) ?
CHO-K1 Ca antag: -15.7; CHRM1 agonist: -3.3; CHRM1 PAM: 0.8; M1 ag parental: 0.1; M1 PAM parental: 7.3; M1 antag: 4.2

How did COc1ccc(CN2CCN(C(=O)CCC(=O)Nc3nnc(C4CCCCC4)s3)CC2)cc1F do in these assays?
CHO-K1 Ca antag: -15.2; CHRM1 agonist: -1.6; CHRM1 PAM: -16.8; M1 ag parental: 4.8; M1 PAM parental: 26.8; M1 antag: 34.3*

How did Cc1ccc(NC(=O)c2ccc(Cl)c(S(=O)(=O)Nc3c(C)n(C)n(-c4ccccc4)c3=O)c2)cc1Cl do in these assays?
CHO-K1 Ca antag: -3.6; CHRM1 agonist: -1.9; CHRM1 PAM: 0.2; M1 ag parental: 0.7; M1 PAM parental: 3.0; M1 antag: -1.3

Screens as filed in PubChem BioAssay.
